# Laboratory results taken from ChEMBL document CHEMBL3988442, “University of Dundee, Small-Polar-MMV Screening Library” (2021).
# The campaign covered roughly 66,000 compounds. About 960 (1.5%) showed an effect of 50% or more. The full list was thinned out, with strong results kept by preference.
# System: Trypanosoma brucei
# Experiment: Trypanosoma brucei 72 hour study
# Type: functional, organism-based
# Design: scale not given: in the data most compounds retested in dose-response had high values
structure (smiles),measurement,setting,value
O=c1[nH][nH]cc1-c1ccnc(NCCc2cccc(O)c2)n1,Percent Effect,"30.3 µM, […]",-16.62%
CCc1cc(=O)[nH]c(-n2nc(C3CC3)cc2NC(=O)C2CC2)n1,Percent Effect,"30 µM, 30.03 µM",97.36%
Cc1ccsc1CN(Cc1cccnc1)C1CC(C)(C)NC(C)(C)C1.O=C(O)CC(O)(CC(=O)O)C(=O)O,Percent Effect,"30.3 µM, […]",61.32%
CCS(=O)(=O)N1Cc2ccccc2CC1C(=O)OCc1cc(C)no1 (configuration not stated),Percent Effect,"30 µM, 30.03 µM",-34.32%
CC(C)Cn1cncc1-c1nc2c([nH]1)CCCNC2=O,Percent Effect,"30 µM, 30.03 µM",-24.09%
CC(NC(=O)Nc1nccs1)C(=O)NC1CCCC1 (configuration not stated),Percent Effect,"30 µM, 30.03 µM",-0.2762%
Cc1nc(N2CCCC(N3CCCC3)C2)c2cnn(C)c2n1 (configuration not stated),Percent Effect,"30 µM, 30.03 µM",50.19%
O=C(CC1CC1)NCc1cn2c(n1)CN(CC1CC1)CC2.O=C(O)C(F)(F)F,Percent Effect,"30 µM, 30.03 µM",14.47%
CCCN(C(=O)c1cccnc1)c1nc2c(s1)CCc1c-2cnn1C,Percent Effect,"30.3 µM, […]",48.91%
Cc1ncc(CN2CCCC2)c2cc(C(=O)c3ccc(Br)cc3)oc12.Cl,Percent Effect,"30 µM, 30.03 µM",-13.22%
O=C(Nc1nccs1)c1csc(NC2CCCC2)n1,Percent Effect,"30 µM, 30.03 µM",93.86%
Cc1nc(C2CCNCC2)cc(N(C)Cc2cc3cc(F)ccc3[nH]2)n1,Percent Effect,"30 µM, 30.03 µM",7.512%
CN1CCN(C(=O)[C@H]2C[C@H]3[C@H](CCN3Cc3cccs3)O2)CC1.O=C(O)C(F)(F)F.O=C(O)C(F)(F)F,Percent Effect,"30.3 µM, […]",-15.62%
O=C(c1ccc(-c2cc[nH]n2)cc1)N1CC[C@H](CO)[C@H](O)C1,Percent Effect,"30 µM, 30.03 µM",0.05802%
CS(=O)(=O)NCc1cncc2c1CCN(C(=O)N1CCCC1)C2.Cl,Percent Effect,"30.3 µM, […]",-11.25%
Fc1cnc(N2C[C@@H]3COC[C@]3(COc3ccccn3)C2)nc1.O=C(O)C(F)(F)F.O=C(O)C(F)(F)F,Percent Effect,"30.3 µM, […]",-2.43%
CO[C@H]1CN(C(=O)OC(C)(C)C)CC1NCc1cccn1C (some centres not stated),Percent Effect,"30 µM, 30.03 µM",-31.18%
COc1cccc(-c2cc(NCC(=O)O)nc3[nH]ccc23)n1,Percent Effect,"30.3 µM, […]",-16.38%
COc1ccc2c(c1)CN(c1nc(C)cc(C)n1)CC2,Percent Effect,"30.3 µM, […]",100.3%
CNc1ncc(-c2ccc(NC(=O)[C@@H]3CCCCN3)cc2)cn1,Percent Effect,"30.3 µM, […]",7.595%
O=C1CC2(CCN(Cc3ccoc3)CC2)CN1Cc1cc(F)cc(F)c1,Percent Effect,"30 µM, 30.03 µM",-15.51%
CC(Nc1c(F)cc(C#N)cc1F)c1cccc(S(N)(=O)=O)c1 (configuration not stated),Percent Effect,"30 µM, 30.03 µM",39.53%
Cn1cnnc1S(=O)(=O)C1CCN(S(=O)(=O)c2ccc(F)c(Cl)c2)CC1,Percent Effect,"30 µM, 30.03 µM",73.39%
CC(C)(C)CN1CC(O)CN(C(=O)c2cccc(C(F)(F)F)c2)CC1=O (configuration not stated),Percent Effect,"30.3 µM, […]",-4.351%
CC(C)c1nccn1CCCNC(=O)c1ccc(-c2cn[nH]c2)nc1,Percent Effect,"30 µM, 30.03 µM",3.874%
O=C(O)C(F)(F)F.O=C(c1ccc[nH]1)N1CCn2cc(CN3CCCC3)nc2C1,Percent Effect,"30 µM, 30.03 µM",-5.056%
CNC(=O)CN(C)c1cncc(OCC(C)C)n1,Percent Effect,"30 µM, 30.03 µM",-18.74%
CC(C)COc1cncc(N2CCCN(c3ncccn3)CC2)n1,Percent Effect,"30.3 µM, […]",-75.77%
CC(C)COc1cncc(N(C)C2CCN(c3ncccn3)CC2)n1,Percent Effect,"30.3 µM, […]",90.23%
CN(C)CCOCc1nnc2n1CCN(Cc1cccs1)CC2.O=C(O)C(F)(F)F.O=C(O)C(F)(F)F,Percent Effect,"30.3 µM, […]",-17.71%
Br.Cc1ccccc1OC1CCN(CC(=O)Nc2ccn(C)n2)CC1,Percent Effect,"30.3 µM, […]",12.28%
Cc1ccccc1N1CC2(CCN(S(=O)(=O)c3ccccc3)C2)CC1=O (configuration not stated),Percent Effect,"30.3 µM, […]",11.6%
CCOc1cc2c(cc1CN1CCC3(CCCNC3=O)C1)CCC2 (configuration not stated),Percent Effect,"30.3 µM, […]",98.93%
CCOc1cc2c(cc1CN1CCC3(CC1)CNC(=O)C3)CCC2,Percent Effect,"30.3 µM, […]",-17.68%
CCOc1cc(Cl)c(CN2CCC3(CCCNC3=O)C2)cc1OC (configuration not stated),Percent Effect,"30.3 µM, […]",-16.79%
O=C(N1CCCC1)N1CCC2(CCN(Cc3ccccn3)C2=O)C1.O=C(O)C(F)(F)F (configuration not stated),Percent Effect,"30 µM, 30.03 µM",-20.49%
CCN(CC)c1nc(Nc2cccc(C(=O)O)c2)nc2ccccc12,Percent Effect,"30 µM, 30.03 µM",-36.54%
CC(O)c1cccc(Nc2nc(NCCO)c3ccccc3n2)c1 (configuration not stated),Percent Effect,"30 µM, 30.03 µM",5.503%
CCN(CC)c1nc(Nc2cccc(C(C)O)c2)nc2ccccc12 (configuration not stated),Percent Effect,"30 µM, 30.03 µM",78.38%
O=C(O)C(F)(F)F.O=C1NC2(CCN(C(=O)N3CCOCC3)CC2)CC1c1cccnc1 (configuration not stated),Percent Effect,"30 µM, 30.03 µM",-17.56%
CN1CCOC(CNCc2coc(-c3ccccc3)n2)C1 (configuration not stated),Percent Effect,"30 µM, 30.03 µM",-39%
Cc1ccc(-c2nc(CNCC3CN(C)CCO3)co2)cc1 (configuration not stated),Percent Effect,"30.3 µM, […]",93.13%
same,Percent Effect,"10 mM, 10 mM as filed; unlikely as a test dose",-9.822%
Cc1ccc(-c2nc(CN3CCOC(CN(C)C)C3)co2)cc1 (configuration not stated),Percent Effect,10 µM,5.738%
same,Percent Effect,"30.3 µM, […]",-1.882%
CN(C)CC1CN(Cc2coc(-c3ccc(Cl)cc3)n2)CCO1 (configuration not stated),Percent Effect,10 µM,-46.52%
same,Percent Effect,"30.3 µM, […]",62.36%
CN1CCOC(CNCc2coc(-c3cccc(F)c3)n2)C1 (configuration not stated),Percent Effect,"30.3 µM, […]",41.18%
same,Percent Effect,"10 mM, 10 mM as filed; unlikely as a test dose",-36.07%
CN(C)CC1CN(Cc2coc(-c3ccccc3Cl)n2)CCO1 (configuration not stated),Percent Effect,"30 µM, 30.03 µM",-2.77%
CN(C)CC1CN(Cc2coc(-c3ccccc3)n2)CCO1 (configuration not stated),Percent Effect,10 µM,-12.24%
same,Percent Effect,"30.3 µM, […]",1.121%
